Laboratory results: PubChem BioAssay (NCI)
About 79,000 compounds went through this panel and 15% of them were active in at least one assay; those are over-represented in the sample as a whole. The source made the active and inactive calls. No stated cut-off is given here; in the data, active means growth inhibition above about 70%; inactive means the rest.

Assay: NCI Yeast Anticancer Drug Screen. Data for the rad14 strain (AID 159);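 further: 0% = growth of vehicle-treated control cultures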
Conditions: S. cerevisiae rad14 strain growth inhibition, active compounds read high
Protocol: Growth inhibition of yeast strains with defined genetic alterations is measured as a screen for potential anti-cancer activity. Selected strains with alterations in DNA damage repair or cell cycle control were exposed to compounds and growth inhibition was measured relative to vehicle treated controls. The strain used in this assay is rad14

Measured: growth inhibition

CC(/C=C/c1ccccc1)=N\NC(N)=S
inactive: at 1.2 µM -8% | at 3.7 µM 2% | at 11.0 µM -17% | at 33.0 µM -15% | at 100.0 µM 45%

CCCCC/C(=C(\C#N)C(=O)OCC)c1ccccc1
inactive: at 1.2 µM -1% | at 3.7 µM -2% | at 11.0 µM 1% | at 33.0 µM 8% | at 100.0 µM 5%

CC(C)(CCCCC(C)(C)[N+](C)(C)C)[N+](C)(C)C
inactive: at 1.2 µM -2% | at 3.7 µM -2% | at 11.0 µM -4% | at 33.0 µM -4% | at 100.0 µM -2%

Cc1ccccc1N=C(NO)c1ccccc1
inactive: at 1.2 µM 0% | at 3.7 µM -4% | at 11.0 µM 6% | at 33.0 µM 29%
active: at 100.0 µM 96%

CCO/C(C)=C(/C#N)C(N)=S
inactive: at 1.2 µM -2% | at 3.7 µM -2% | at 11.0 µM 0% | at 33.0 µM 0% | at 100.0 µM 4%

c1ccc(-c2cnc3ccccc3c2)cc1
active: at 100.0 µM 99%
inactive: at 1.2 µM -2% | at 3.7 µM 0% | at 11.0 µM -1% | at 33.0 µM 18%

CCN(CC)CCNc1ccc([N+](=O)[O-])c2nc3ccccc3c(N)c12
inactive: at 1.2 µM -8% | at 3.7 µM -19% | at 11.0 µM -26% | at 33.0 µM -34% | at 100.0 µM -8%

Cc1cc(N(CCOS(C)(=O)=O)CCOS(C)(=O)=O)ccc1C=Nc1ccc(-c2csc(-c3ccccc3)n2)c(Cl)c1
active: at 11.0 µM 91% | at 33.0 µM 97% | at 100.0 µM 91%
inactive: at 1.2 µM 4% | at 3.7 µM 53%
